# Test results reported in PubChem BioAssay (NCATS).
# A number with no mark means an inactive call. Inconclusive results are not listed. Entries that show only a call come without a potency. The source made the active and inactive calls. Unless noted, calls come from the whole dose curve; as a rule, active = well fitted curve in the direction sought with a large enough effect; inconclusive = small, poorly fitted or top-dose-only effect, or another doubt; inactive = no such curve, though single readings can be large; an effect the other way counts as inactive or inconclusive.
# Tests used:
# Furin (Homo sapiens) = Furin (Homo sapiens) (UniProt P09958); test: Furin counterscreen qHTS for Zika virus inhibitors (AID 1347149);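 note: purified recombinant full-length human furin enzyme at 5 nM; fluorescence gain from furin cutting a BOC-RVRR-AMC peptide substrate over 15 min; top concentration of the series differs between compounds; nearly all actives have a fitted effect of over 70% in size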
# Furin (Homo sapiens), sequence (P09958 whole entry, looked up): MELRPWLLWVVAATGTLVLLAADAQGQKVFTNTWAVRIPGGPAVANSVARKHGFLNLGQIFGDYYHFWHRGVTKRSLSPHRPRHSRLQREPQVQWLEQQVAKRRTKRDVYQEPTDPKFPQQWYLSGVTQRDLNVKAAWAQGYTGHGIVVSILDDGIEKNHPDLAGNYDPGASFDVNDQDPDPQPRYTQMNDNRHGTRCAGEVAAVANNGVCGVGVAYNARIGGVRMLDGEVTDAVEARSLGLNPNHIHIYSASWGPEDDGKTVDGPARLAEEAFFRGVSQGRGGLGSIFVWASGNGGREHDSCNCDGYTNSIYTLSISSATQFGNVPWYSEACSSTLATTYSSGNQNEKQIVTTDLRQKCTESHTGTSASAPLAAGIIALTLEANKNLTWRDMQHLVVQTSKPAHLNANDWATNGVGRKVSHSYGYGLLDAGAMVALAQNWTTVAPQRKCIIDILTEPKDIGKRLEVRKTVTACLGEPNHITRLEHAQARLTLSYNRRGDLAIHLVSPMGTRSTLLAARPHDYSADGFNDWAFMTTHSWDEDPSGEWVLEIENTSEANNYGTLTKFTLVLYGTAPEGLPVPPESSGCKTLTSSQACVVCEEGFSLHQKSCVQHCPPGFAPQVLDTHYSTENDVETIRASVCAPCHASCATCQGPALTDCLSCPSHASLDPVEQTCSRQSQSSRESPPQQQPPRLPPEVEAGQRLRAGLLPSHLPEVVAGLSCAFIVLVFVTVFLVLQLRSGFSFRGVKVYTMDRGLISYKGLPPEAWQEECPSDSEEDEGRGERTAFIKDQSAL
# Method in brief: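 Fluorogenic cleavage of BOC-RVRR-AMC (2 microM final, Km ~15 µM) was monitored (ex 340, em 450 nm) at 37C after 15 min RT preincubation of 5 nM furin with compounds in HEPES pH 7.0 buffer with CaCl2 and Triton X-100. Percent inhibition was fitted to a 4-parameter Hill curve.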
# [1] = test system: Zika virus NS2B-NS3 protease (linked construct); test: Confirmatory screen NINDS AMC qHTS for Zika virus inhibitors (AID 1347152); note: top concentration of the series differs between compounds; nearly all actives have a fitted effect of over 70% in size
# Method in brief: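 IC50s from 4-parameter Hill fits of percent inhibition, based on AMC fluorescence gain (340/450 nm) over 15 min with 10 microM Bz-Nle-KRR-AMC. Enzyme: 1 nM linked NS2B-NS3 in Tris-HCl pH 8.0; 15-min compound preincubation.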
# [2] = test system: Zika virus NS2B-NS3 protease (unlinked complex); test: Confirmatory screen GU AMC qHTS for Zika virus inhibitors (AID 1347153); note: nearly all actives have a fitted effect of over 70% in size
# Method in brief: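 Fluorescence change (ex 340/em 450 nm) over 15 min, ~20% substrate conversion, normalized to no-inhibitor and no-enzyme controls, then Hill-fitted. Unlinked protease at 25 nM; AMC peptide 10 µM.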
# [3] = test system: Zika virus NS2B-NS3 protease; test: Primary screen GU AMC qHTS for Zika virus inhibitors (AID 1347154); note: nearly all actives have a fitted effect of over 70% in size
# Method in brief: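 Unlinked Zika NS2B hydrophilic domain/NS3 protease domain noncovalent complex (25 nM final) in 10 mM Tris-HCl pH 8.0, 0.01% Tween 20, with AMC peptide substrate. Fluorescence (ex 340, em 450 nm) change over 15 min, room temperature; percent inhibition fitted to 4-parameter Hill equation.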
# [4] = biological target: Cytochrome P450 1A2 (Homo sapiens) (UniProt P05177); test: p450-cyp1a2 (AID 410; calls by dose curve; note: potency is the fitted concentration of half-maximal effect)
# Cytochrome P450 1A2 (Homo sapiens), sequence (P05177 whole entry, looked up): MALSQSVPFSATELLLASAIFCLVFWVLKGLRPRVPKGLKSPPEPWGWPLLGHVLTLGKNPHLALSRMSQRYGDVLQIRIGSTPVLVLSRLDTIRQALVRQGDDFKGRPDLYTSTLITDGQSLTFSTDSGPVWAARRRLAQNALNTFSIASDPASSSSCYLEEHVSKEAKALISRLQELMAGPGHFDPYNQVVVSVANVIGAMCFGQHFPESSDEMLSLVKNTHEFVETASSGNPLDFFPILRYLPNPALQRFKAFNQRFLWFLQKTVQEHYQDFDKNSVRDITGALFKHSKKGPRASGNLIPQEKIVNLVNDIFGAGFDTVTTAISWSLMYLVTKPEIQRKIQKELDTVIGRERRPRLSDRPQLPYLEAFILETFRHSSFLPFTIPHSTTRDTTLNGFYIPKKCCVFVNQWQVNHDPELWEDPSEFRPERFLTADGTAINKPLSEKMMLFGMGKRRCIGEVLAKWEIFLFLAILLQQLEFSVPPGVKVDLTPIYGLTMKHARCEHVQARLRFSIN
# Method in brief: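 20nM CYP1A2 with 100uM Luciferin-ME (at Km) in 100mM KPO4; compound preincubated 10 min, NADPH regeneration added, 60 min at room temperature. Luciferin quantified by luminescence after detection reagent; normalized to 57 uM furafylline.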
# [5] = biological target: Glucocorticoid receptor (Homo sapiens) (UniProt P04150); test: GR-GFP Redistribution (AID 450;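 active = compounds whose dose series gives a full or clear partial fitted curve of increased nuclear translocation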; note: potency is the fitted concentration of half-maximal effect); conditions: U2OS GR-GFP nuclear translocation, laser cytometry, 2 h
# Glucocorticoid receptor (Homo sapiens), sequence (P04150 whole entry, looked up, the tested form may be a part): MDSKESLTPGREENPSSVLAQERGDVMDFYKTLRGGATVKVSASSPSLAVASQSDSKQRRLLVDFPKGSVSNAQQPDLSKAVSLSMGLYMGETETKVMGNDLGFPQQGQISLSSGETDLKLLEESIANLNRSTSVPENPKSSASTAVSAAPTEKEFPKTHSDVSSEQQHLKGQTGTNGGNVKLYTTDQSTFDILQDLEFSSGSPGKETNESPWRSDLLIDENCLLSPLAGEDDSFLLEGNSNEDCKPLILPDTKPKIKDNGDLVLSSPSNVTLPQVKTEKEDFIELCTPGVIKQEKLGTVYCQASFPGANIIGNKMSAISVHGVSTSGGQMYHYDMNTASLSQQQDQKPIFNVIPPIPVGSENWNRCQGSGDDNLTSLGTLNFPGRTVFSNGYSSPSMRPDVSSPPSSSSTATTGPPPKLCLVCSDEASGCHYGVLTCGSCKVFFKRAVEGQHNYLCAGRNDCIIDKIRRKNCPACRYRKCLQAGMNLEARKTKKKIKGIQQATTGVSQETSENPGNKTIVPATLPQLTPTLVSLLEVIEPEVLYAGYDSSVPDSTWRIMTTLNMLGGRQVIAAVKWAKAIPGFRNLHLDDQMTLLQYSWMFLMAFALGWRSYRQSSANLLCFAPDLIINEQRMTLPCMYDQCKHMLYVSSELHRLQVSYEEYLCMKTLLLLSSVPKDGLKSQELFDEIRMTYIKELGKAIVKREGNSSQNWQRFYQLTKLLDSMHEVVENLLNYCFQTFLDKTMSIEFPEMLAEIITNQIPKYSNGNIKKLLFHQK
# [6] = biological target: Glucocorticoid receptor (Homo sapiens) (UniProt P04150); test: GR-EFC Redistribution (AID 451; calls by dose curve; note: potency is the fitted concentration of half-maximal effect); conditions: CHO-K1 GR-EFC translocation, beta-gal luminescence, 2 h
# Method in brief: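 CHO-K1 cells stably expressing nuclear-localized β-gal enzyme acceptor and GR fused C-terminally to the enzyme donor fragment; ligand-driven nuclear translocation restores β-gal by complementation. Compounds titrated up to 46 uM final, 2 h at 37 °C; luminescence read.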
# [7] = biological target: Mitogen-activated protein kinase 10 (Mus musculus) (UniProt Q61831); test: JNK3 AlphaScreen Assay (AID 530; active = well fitted curve in either direction with a large enough effect, not every such curve was filed as active;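 note: kinase came from lysate of stimulated human HepG2 cells; signal reports phosphorylation of biotinylated GST-cJun 1-79 at Ser73 with 10 µM ATP; series mostly up to about 57 µM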)
# Method in brief: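 Inhibitors reduce antibody binding to phosphorylated biotin-cJun, lowering AlphaScreen luminescence. Lysates from HepG2 cells pre-activated by IL-1beta plus TNF-alpha supplied JNK3; compounds were titrated.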
# [8] = biological target: 3',5'-cyclic-AMP phosphodiesterase 4B (Homo sapiens) (UniProt Q07343); test: qHTS Assay for Inhibitors of PDE-IV (AID 607; active = well fitted activation curve with a large enough effect in the main read-out, with a control signal flat, not every such curve was filed as active)
# 3',5'-cyclic-AMP phosphodiesterase 4B (Homo sapiens), sequence (Q07343 whole entry, looked up): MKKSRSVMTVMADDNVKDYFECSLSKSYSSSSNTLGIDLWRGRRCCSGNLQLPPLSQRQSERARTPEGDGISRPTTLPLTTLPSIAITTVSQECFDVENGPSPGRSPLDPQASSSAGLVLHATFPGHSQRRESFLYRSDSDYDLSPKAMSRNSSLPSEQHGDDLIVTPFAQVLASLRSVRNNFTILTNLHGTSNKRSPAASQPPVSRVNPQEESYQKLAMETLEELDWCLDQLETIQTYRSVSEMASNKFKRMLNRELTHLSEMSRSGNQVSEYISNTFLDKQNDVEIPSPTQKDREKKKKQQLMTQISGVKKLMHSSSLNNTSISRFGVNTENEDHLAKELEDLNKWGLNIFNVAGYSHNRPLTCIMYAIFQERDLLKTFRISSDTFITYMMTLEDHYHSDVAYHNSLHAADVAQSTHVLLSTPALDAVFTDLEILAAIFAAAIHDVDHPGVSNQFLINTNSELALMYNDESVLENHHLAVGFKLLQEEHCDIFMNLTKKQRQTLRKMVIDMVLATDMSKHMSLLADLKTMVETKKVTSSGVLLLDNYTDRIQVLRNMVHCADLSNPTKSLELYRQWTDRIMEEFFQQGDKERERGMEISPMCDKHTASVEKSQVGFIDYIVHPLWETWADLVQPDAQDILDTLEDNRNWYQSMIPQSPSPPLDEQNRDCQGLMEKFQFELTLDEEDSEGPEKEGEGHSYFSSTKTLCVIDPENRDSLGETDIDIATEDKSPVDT
# Method in brief: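 The readout is membrane depolarisation from a cAMP-sensing CNG channel, detected with a potential dye at ex 535/em 590. Cells were HEK293-derived (endogenous PDE-IV) at 1000 cells/well, titrated up to 22.9 uM final.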
# [9] = Confirmatory screen NINDS Rhodamine qHTS for Zika virus inhibitors (AID 1347161); note: potency is the fitted concentration of half-maximal effect; nearly all actives have a fitted effect of over 60% in size
# Method in brief: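 In 10 mM Tris-HCl pH 8.0 containing 0.01% Tween 20, linked NS2B-NS3 protease (25 nM final) is exposed to test compounds for 15 min. Cleavage of 1.5 microM Rhodamine110 substrate is tracked by fluorescence over 15 min.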
# [10] = test system: Zika virus NS2B-NS3 protease (linked construct); test: 384 well plate NINDS Rhodamine confirmatory qHTS for Zika virus inhibitors (AID 1347164);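 note: fluorescence from protease cleavage of Ac-LKRR-rhodamine 110 substrate; top concentration of the series differs between compounds; nearly all actives have a fitted effect of over 65% in size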
# Method in brief: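 Fluorescence at 485/538 nm was measured 25 minutes after adding 10 microM Ac-LKRR-Rd substrate, in the dark at room temperature. The protease (5, 30 or 60 nM final) had been preincubated ~15 minutes with compound; aprotinin as control.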
# [11] = HepG2 cells viability qHTS for Zika virus inhibitors (AID 1347168)
# Method in brief: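 Counter-screen for cytotoxicity of hits from NS2B-NS3 protease qHTS. Overnight-attached cells (2.5 x 10^5 cells/mL, DMEM/4% FBS) were dosed in titration, incubated 24 to 48 hours, then assayed by CellTiter Glo.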
# [12] = Primary qHTS for small molecule stabilizers of the endoplasmic reticulum resident proteome: Secreted ER Calcium Modulated Protein (SERCaMP) assay (AID 1508630)
# Method in brief: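 GLuc-SERCaMP-expressing SH-SY5Y cells, pretreated 16 h with compound, are challenged with thapsigargin to empty ER calcium stores; after 4 h, coelenterazine is added directly to the medium and luminescence is imaged.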
structure (smiles),measurement,setting,value
COc1cc2c(cc1OCC1CCCC1)N([S+](=O)([O-])c1ccc(Oc3ccccc3)cc1)CC21CCN(CC(=O)O)CC1,Potency,Furin (Homo sapiens),inactive
same,Potency,[1],inactive
same,Potency,[2],inactive
c1ccc2sc(C3(NCC4CC4)CCCCC3)cc2c1,Potency,[3],inactive
C[C@H](NC(=O)[C@@H](N)Cc1ccc(O)cc1)C(=O)NCC(=O)N(C)[C@@H](Cc1ccccc1)C(=O)N[C@H](CO)CCS(C)=O (some centres not stated),"activity change, negative = inhibition",[3],4.8% [at 6.83 µM]
Ic1cncc(OC[C@@H]2CCN2)c1,Potency,[4],0.398 µM (active)
same,Potency,[5],> 46 µM
same,Potency,[6],> 46 µM
same,outcome,[7],inactive
same,Potency,[8],inactive
same,Potency,Furin (Homo sapiens),inactive
same,Potency,[2],inactive
same,Potency,[9],34.9 µM (active)
same,Potency,[10],inactive
same,Potency,[11],inactive
same,Potency,[12],inactive
CN1C2CCC1CC(OC(c1ccc(F)cc1)c1ccc(F)cc1)C2 (configuration not stated),Potency,[3],inactive
